Data as given in PubChem BioAssay (NCI).
Values joined by “and” are separate entries in the source; they are usually repeats but may differ in a detail not shown here. Equal values may be shown once. Compounds without any hit were thinned out: in the full panel of roughly 83,000, 20% have a hit.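 Negative percent growth values reflect cell death: -40 means 40% of the cells present at the start died, and -100 means all died.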 A number with no mark means an inactive call. Active and inactive are the calls of the source. How the source made its calls: active means growth percent below 10; inactive means the rest.

tested on: HL-60(TB) leukemia; assay: NCI-60 one-dose screen, 48 h (100 = growth as untreated, 0 = no growth, -100 = all killed); settings: 10 µM unless noted

SMILES | growth
COc1cc(NCCCCCNC(C)C)c2ncccc2c1 | 104% and 58.4%
c1ccc(OCC[P+](c2ccccc2)(c2ccccc2)c2ccccc2)cc1 | -19.4% (active)
COC(=O)c1nc(-c2ccc(C)cc2)oc1S(=O)(=O)c1cccc(OC)c1 | 44.7%
Cc1ccsc1-c1ccc2c(c1)COC2(CCCN(C)C)c1ccc(F)cc1 (stereo not given) | 23%
Oc1c(Cl)cc(Cl)c(Cl)c1CNCCNCc1c(O)c(Cl)cc(Cl)c1Cl | -10.5% (active)
COc1ccc(-c2cc(NC(=O)Nc3ccc(O)cc3)no2)cc1 | 26.4%
CC(=O)N1CC(=O)NC1=S | 103%
CC(=O)CC(c1ccc([N+](=O)[O-])cc1)c1c(O)c2ccccc2oc1=O (stereo not given) | 97%
O=C(NCCc1nccs1)c1cnc2c(S)cccc2c1 | 16.6%
Cc1cc(NS(=O)(=O)c2ccc(N=Nc3cc(N=Nc4ccc(S(=O)(=O)Nc5cc(C)nc(C)n5)cc4)c4c(NC(=O)C(Cl)Cl)cccc4c3OC(=O)C(Cl)Cl)cc2)nc(C)n1 (tested in a mixture with another compound) | 116% and 98.5%
Cc1ccc2c(c1)/C(=N\N=C/c1cn(C(C)C)c3ccccc13)C(=O)N2 | -33.3% (active)
CC(=O)O[C@H]1CC[C@@]2(C)[C@@H](CC[C@@H]3[C@@H]2CC[C@]2(C)C=C(C=O)C[C@@H]32)C1 | -37.5% (active)
OCCCCCCNc1ncnc2cc(Cl)ccc12 | 88.9%
CC(=O)Nc1cccc2c1CCCC2 | 89.5% and 105%
C=C(C)[C@@H]1CC[C@]2(C(N)=O)CC[C@]3(C)[C@H](CC[C@@H]4[C@@]5(C)CCCNC(C)(C)[C@@H]5CC[C@]43C)[C@@H]12 | 61.1%
COc1ccc(-c2cc3ccc(N(C)C)cc3nc2N)c(F)c1 | -15.4% (active)
COc1cc(-c2nc3cc(Cl)c(Cl)cc3[nH]2)ccc1OCC(=O)N=Nc1c(O)[nH]c2ccc([N+](=O)[O-])cc12 | 94.9%
COc1ccc(-c2nc(NC(=O)CS(=O)(=O)c3ccc(F)cc3)sc2C)cc1 | 51.6%
C#CC(=O)Nc1cccc(Nc2nc3c(c(NCc4ccccc4)n2)CCCC3)c1 | -25.5% (active)
O=C1Nc2cc(Cl)ccc2/C1=C/c1ccc(N2CCOCC2)s1 | 93.4%
CN(C)CCNc1cc(-c2ccccc2)nc2ccccc12 | -17.7% (active)
Cc1ccc(NC(=O)COC(=O)c2ccc(S(=O)(=O)N3CCCCCC3)cc2)cc1 | 85.9%
CC1Cc2c(N(C)C)ncnc2N(C)c2ccc(O)cc21 (stereo not given) | 81.1%
CCCCCCCCCCCCN1CCCC(C)C1 (stereo not given) | 55.6%
O=[N+]([O-])c1ccc2c(N=Nc3ccc4ccccc4c3O)c(O)cc(S(=O)(=O)O)c2c1 | 108%
